# Assay results from PubChem BioAssay AID2417 (National Center for Advancing Translational Sciences (NCATS), 2010).
# The whole screen tested about 140,000 compounds, of which about 4,300 (3.1%) were called active. Inconclusive results (about 21%) are left out. The full list was thinned out, with actives kept by preference. Unmarked numbers belong to inactive results.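 The calls were made as follows: active = readout at or below -70, meaning at least 70% loss of cells showing the perinucleolar compartment, a nuclear body marking cancer cells; inconclusive = readout between -30 and a set limit; inactive = the rest.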
# Assay: High Content Assay for Compounds that inhibit the Assembly of the Perinucleolar Compartment;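 also: plate controls were DMSO wells for no effect and camptothecin positive control wells for full effect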
# Conditions: PC3M PTB-GFP, PNC prevalence imaging, 16 h; at 10 µM; stronger effect = lower value
# Procedure, shortened: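 PC3M cells stably expressing PTB-GFP, 750–1000 cells/well, treated 16 h at 37 °C with compound (23 nl of library stock), in duplicate. After paraformaldehyde fixation and Hoechst stain, imaged at 20x; PNC prevalence scored by image analysis.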
row,SMILES,"activity change (PNC), negative = inhibition"
1,Cc1cc(C)n(C(=O)c2ccc(S(=O)(=O)N3CCCC3)cc2)n1,5.75%
2,Nc1nc(SCC(=O)NCCN2CCOCC2)nc2sc3c(c12)CCC3,3.5%
3,Cn1c(=O)c2c(nc(SCC(=O)Nc3ccccc3N3CCCCC3)n2C)n(C)c1=O,-26.8%
4,CCOC(=O)C(NC(=O)CC(C)C)(Nc1sc2c(c1C(N)=O)CCCC2)C(F)(F)F (centres undefined),0.0946%
5,Cc1ccccc1N/C(SCc1ccc(Cl)cc1)=C(/C#N)C(N)=O,-1.22%
6,O=S(=O)(NCCc1ccncc1)c1ccccc1,50.6%
7,CCO/N=C(/C)c1c(O)cc(-c2ccccc2)n(-c2ccccc2)c1=O,36.7%
8,Cc1cc(C)n(-c2nc(SCC(=O)N3CCCC3)c3c4c(sc3n2)CCCC4)n1,26%
9,O=C(NC(=S)N1CCN(Cc2ccccc2)CC1)c1ccccc1,-17%
10,Cc1cccc(C(=O)NCC(=O)OCC(=O)N2CC3(C)CC2CC(C)(C)C3)c1 (centres undefined),-3.76%
11,C=C(C)CNC(=S)/N=c1\scc(C)n1CC,-100% (active)
12,O=C1NC(c2ccccc2)=NC1(Nc1ccccn1)C(F)(F)F (centres undefined),23.3%
13,CC(c1ccccn1)N(CCN(C)C)C(=S)Nc1ccccc1F (centres undefined),-111% (active)
14,Cc1ccc(NC(=O)Cn2cccc2C2=NC(c3ccccc3)CO2)c(C)c1 (centres undefined),17.1%
15,COc1cccc(NC(=O)CN(C)S(=O)(=O)c2ccc(C)cc2)c1,-3.49%
16,Cc1nn(-c2ccccc2)c(Cl)c1/C=C/C(=O)c1ccc(O)cc1,-91.6% (active)
17,COc1ccc(NC(=O)c2c(SC)nsc2SC)cc1,-6.12%
18,Cc1nc(CNS(=O)(=O)c2ccc(Oc3ccccc3)cc2)cs1,-83.2% (active)
19,O=C(O)CC(c1ccccc1)n1cnnn1 (centres undefined),2.72%
20,CCOc1ccc2[nH]c(=O)c(CN(Cc3nnnn3CCc3ccccc3)CC3CCCO3)cc2c1 (centres undefined),-100% (active)
21,COc1ccc(/C=N/Nc2nc3ccccc3c(=O)[nH]2)cc1,25.5%
22,COc1cccc(NC(=S)NCc2ccco2)c1,14.5%
23,O=C(c1ccc2c(c1)OCO2)N1CCN(C(=O)c2ccco2)CC1,54.5%
24,O=C(CSc1nnc(Nc2ccccc2)s1)Nc1cccnc1Cl,-10.3%
25,Cc1ccc(S(=O)(=O)N(NC2=NS(=O)(=O)c3ccccc32)C(=O)c2ccccc2)cc1,35.5%
26,O=c1[nH]cnc2c1c(-c1ccccc1)cn2-c1ccc(F)cc1,-108% (active)
27,CCOC(=O)C1CCN(C(=O)/C=C/c2cc(OC)c(OC)c(OC)c2)CC1,5.16%
28,Cc1ccc(C(=O)CNc2ccc(F)cc2)cc1,23.7%
29,COc1cc(/C=C2\SC(=S)N(Nc3ncc(C(F)(F)F)cc3Cl)C2=O)cc(OC)c1OC,7.84%
